From PubChem BioAssay (Tox21)
Records with an inconclusive call do not appear. Calls of active or inactive are those of the source. Unless noted, calls come from the whole dose curve; as a rule, active = well fitted curve in the direction sought with a large enough effect in the repeat runs; inconclusive = weak or mixed curves; inactive = no such curve, though single readings can be large; an effect the other way counts as inactive or inconclusive.

Columns and labels:
[1] = qHTS RealTime-Glo MT Cell Viability Assay in HEK293 cells - 24 hour (AID 1224886); note: top concentration of the series differs between compounds; nearly all actives have a fitted effect of over 50% in size
Method in brief: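 Homogeneous bioluminescent viability format in HEK293 cells (600 cells/well). Following 5 h at 37 C/5% CO2, 23 nL compound was pintooled; the signal was measured repeatedly during 40 h incubation.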

[2] = qHTS RealTime-Glo MT Cell Viability Assay in HEK293 cells - 8 hour (AID 1224887); note: top concentration of the series differs between compounds; nearly all actives have a fitted effect of over 50% in size
Method in brief: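 600 HEK293 cells per well, dispensed already mixed with RealTime-Glo MT reagents. Compound dosing came 5 h later. The same wells were read for luminescence at 0, 8, 16, 24, 32 and 40 h of exposure at 37 C.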

[3] = A CellTox Green Cytotoxicity Assay to monitor cytotoxicity in HEK293 cells - 16 hour (AID 1224888); note: nearly all actives have a fitted effect of over 35% in size
Method in brief: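 Dead-cell fluorescence measured kinetically: asymmetric cyanine dye, HEK293, 600 cells/well, 5 h settle, 23 nL cpd/DMSO, 37 C, reads 0–40 h every 8 h.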

[4] = qHTS RealTime-Glo MT Cell Viability Assay in HepG2 cells - 0 hour (AID 1224889); note: nearly all actives have a fitted effect of over 50% in size
Method in brief: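 Cell number in HepG2 cultures estimated from NanoLuc luminescence generated by metabolic reduction of a prosubstrate by living cells. The homogeneous, nonlytic format allowed repeated reads at 0, 8, 16, 24, 32 and 40 h of compound exposure.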

[5] = A CellTox Green Cytotoxicity Assay to monitor cytotoxicity in HepG2 cells - 8 hour (AID 1224890); note: nearly all actives have a fitted effect of over 45% in size
Method in brief: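 First, HepG2 cells (600/well) mixed with reagent were plated; second, after 5 h at 37 C they received compounds via pintool; third, fluorescence was measured at 0 h through 40 h at 8 h intervals.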

[6] = qHTS assay to identify small molecule antagonists of the estrogen receptor alpha (ER-alpha) signaling pathway using the BG1 cell line in the presence of 0.1 nM 17-beta-estradiol - cell viability counter screen (AID 1259241); note: nearly all actives have a fitted effect of over 40% in size
Method in brief: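 Following 5 days in phenol red-free medium with charcoal-stripped serum, VM7Luc4E2 cells received test compounds alongside 0.1 nM 17beta-estradiol (final) at 37C for 22 hr. Live cells were then quantified via protease-substrate fluorescence.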

[7] = qHTS assay to identify small molecule antagonists of the androgen receptor (AR) signaling pathway using the MDA cell line in the presence of 0.5 nM R1881 - cell viability counter screen (AID 1259242); note: nearly all actives have a fitted effect of over 45% in size
Method in brief: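 qHTS format. MDA-kb2 (MMTV-luc, AR/GR responsive) + cpd + 0.5 nM R1881 final, 16 hr 37C/0% CO2 → CellTiter-Fluor 30 min → fluorescence intensity.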

[8] = biological target: Androgen receptor (Homo sapiens) (UniProt P10275); assay: qHTS assay to identify small molecule antagonists of the androgen receptor (AR) signaling pathway using the MDA cell line in the presence of 0.5 nM R1881 (AID 1259243); note: nearly all actives have a fitted effect of over 50% in size
Androgen receptor (Homo sapiens), sequence (P10275 whole entry, looked up): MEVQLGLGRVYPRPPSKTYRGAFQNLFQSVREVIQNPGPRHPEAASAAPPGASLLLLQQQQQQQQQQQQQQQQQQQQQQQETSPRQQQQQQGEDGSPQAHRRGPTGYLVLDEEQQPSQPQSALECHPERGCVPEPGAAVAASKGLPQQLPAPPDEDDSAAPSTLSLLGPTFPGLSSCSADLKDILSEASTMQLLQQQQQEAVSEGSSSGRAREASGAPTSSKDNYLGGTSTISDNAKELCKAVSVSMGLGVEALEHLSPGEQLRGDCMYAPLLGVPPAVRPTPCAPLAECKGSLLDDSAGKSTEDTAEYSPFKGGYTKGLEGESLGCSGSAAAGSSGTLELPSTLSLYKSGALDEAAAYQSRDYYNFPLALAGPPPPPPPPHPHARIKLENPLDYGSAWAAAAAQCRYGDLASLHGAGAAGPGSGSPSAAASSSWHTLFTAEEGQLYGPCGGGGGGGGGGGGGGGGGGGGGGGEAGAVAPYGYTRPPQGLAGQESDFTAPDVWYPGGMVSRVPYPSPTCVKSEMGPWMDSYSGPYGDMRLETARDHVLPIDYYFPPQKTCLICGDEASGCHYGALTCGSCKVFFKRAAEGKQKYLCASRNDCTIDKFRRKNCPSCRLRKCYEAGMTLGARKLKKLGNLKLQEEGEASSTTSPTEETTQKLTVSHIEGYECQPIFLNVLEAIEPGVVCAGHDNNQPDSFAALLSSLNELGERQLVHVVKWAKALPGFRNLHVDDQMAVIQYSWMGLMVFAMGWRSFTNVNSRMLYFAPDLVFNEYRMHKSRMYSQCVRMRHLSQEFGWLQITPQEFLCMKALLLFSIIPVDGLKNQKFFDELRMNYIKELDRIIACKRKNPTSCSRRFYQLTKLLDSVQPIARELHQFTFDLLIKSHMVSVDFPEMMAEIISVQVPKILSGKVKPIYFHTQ
Method in brief: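 Antagonist mode quantitative HTS in MDA-kb2 MMTV-luciferase cells, agonist R1881 at 0.5 nM final, 16 hr exposure at 37C and 0% CO2, luminescent detection.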

[9] = biological target: Estrogen receptor (Homo sapiens) (UniProt P03372); assay: qHTS assay to identify small molecule antagonists of the estrogen receptor alpha (ER-alpha) signaling pathway using the BG1 cell line in the presence of 0.1 nM 17-beta-estradiol (AID 1259244); note: nearly all actives have a fitted effect of over 50% in size
Estrogen receptor (Homo sapiens), sequence (P03372 whole entry, looked up): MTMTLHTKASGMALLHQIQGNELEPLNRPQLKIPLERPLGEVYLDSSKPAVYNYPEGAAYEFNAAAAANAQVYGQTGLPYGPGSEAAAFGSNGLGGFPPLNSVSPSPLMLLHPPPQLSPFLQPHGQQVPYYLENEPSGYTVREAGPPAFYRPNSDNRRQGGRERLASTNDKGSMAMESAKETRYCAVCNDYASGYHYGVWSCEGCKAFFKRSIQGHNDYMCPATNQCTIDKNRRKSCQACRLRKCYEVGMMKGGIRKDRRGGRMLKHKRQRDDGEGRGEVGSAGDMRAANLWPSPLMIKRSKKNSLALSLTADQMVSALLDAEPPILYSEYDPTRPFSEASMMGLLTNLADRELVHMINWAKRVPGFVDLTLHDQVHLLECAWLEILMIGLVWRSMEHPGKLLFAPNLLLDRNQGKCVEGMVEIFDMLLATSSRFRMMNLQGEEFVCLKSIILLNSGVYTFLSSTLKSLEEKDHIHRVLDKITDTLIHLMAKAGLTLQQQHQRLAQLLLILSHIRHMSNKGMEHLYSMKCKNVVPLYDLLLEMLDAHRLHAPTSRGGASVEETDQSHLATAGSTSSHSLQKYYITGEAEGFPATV
Method in brief: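 Reporter is a stably transfected luciferase under four estrogen responsive elements in VM7Luc4E2 cells expressing native full-length ER-alpha; inhibition of 0.1 nM (final) 17beta-estradiol-driven signal over 22 h is read by luminescence.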

[10] = qHTS assay to identify small molecule phospholipidosis (PLD) inducers (AID 1259344; active = well fitted curve in the direction sought with a large enough effect; an effect the other way counts as inactive or inconclusive)
Method in brief: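 After 4 h attachment on collagen I, HepG2 cells were dosed with compound alongside LipidTOX Red, kept 24 h at 37 C, fixed, and imaged for lamellar phospholipid pits.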
% is set by controls: 0 for no effect and ±100 for the full control effect.

CC(=O)CC(=O)Nc1ccc(C)cc1C
inactive: Potency [1] | Potency [2] | Potency [3] | Potency [4] | Potency [5] | outcome [6] | outcome [7] | Potency [8]

O=C1NC(c2ccccc2)(c2ccccc2)C(=O)N1COP(=O)(O)O
inactive: Potency [1] | Potency [2] | Potency [3] | Potency [4] | Potency [5] | outcome [6] | outcome [7] | Potency [8]

CC(=O)c1cc(C)oc1C
inactive: Potency [1] | Potency [2] | Potency [3] | Potency [4] | Potency [5] | outcome [6] | outcome [7] | Potency [8]

O=Cc1cc2ccccc2o1
inactive: Potency [1] | Potency [2] | Potency [3] | Potency [4] | Potency [5] | outcome [6]

COS(=O)(=O)O
inactive: Potency [1] | Potency [2] | Potency [3] | Potency [4] | Potency [5] | outcome [6] | outcome [7]

O/N=C/C=N/O
inactive: Potency [1] | Potency [2] | Potency [3] | Potency [4] | Potency [5] | outcome [6] | outcome [7]

CO[Si](CCCn1c(=O)n(CCC[Si](OC)(OC)OC)c(=O)n(CCC[Si](OC)(OC)OC)c1=O)(OC)OC
inactive: Potency [1] | Potency [2] | Potency [3] | Potency [4] | Potency [5] | outcome [6] | outcome [7]

O=C(CCCl)NCCc1ccccc1
inactive: Potency [1] | Potency [2] | Potency [3] | Potency [4] | Potency [5] | outcome [6] | outcome [7] | Potency [8] | outcome [9]

C=CCCCC
inactive: Potency [1] | Potency [2] | Potency [3] | Potency [4] | Potency [5] | outcome [6] | outcome [7] | outcome [9]

Cc1ccc(C(=O)O)cc1[N+](=O)[O-]
inactive: Potency [1] | Potency [2] | Potency [3] | Potency [4] | Potency [5] | outcome [6] | outcome [7] | Potency [8] | outcome [9]

O=C(NCN1CCOCC1)c1cnccn1
inactive: Potency [1] | Potency [2] | Potency [3] | Potency [4] | Potency [5] | outcome [6] | outcome [7] | Potency [8] | outcome [9] | outcome [10]

CC1OCCC1=O (stereo not drawn)
inactive: Potency [1] | Potency [2] | Potency [3] | Potency [4] | Potency [5] | outcome [6] | outcome [7] | outcome [9]

Cc1ccccc1C(N)=O
inactive: Potency [1] | Potency [2] | Potency [3] | Potency [4] | Potency [5] | outcome [6] | outcome [7] | outcome [9]

CCOc1ccccc1OCC1CNCCO1 (stereo not drawn)
inactive: Potency [1] | Potency [2] | Potency [3] | Potency [4] | Potency [5] | outcome [6] | outcome [7] | Potency [8] | outcome [9]

C[Si]1(C)O[Si](C)(C)O[Si](C)(C)O[Si](C)(C)O[Si](C)(C)O1
inactive: Potency [1] | Potency [2] | Potency [3] | Potency [4] | Potency [5] | outcome [6] | outcome [7] | outcome [9]

COC(=O)c1cc(Cl)cc(Cl)c1
inactive: Potency [1] | Potency [2] | Potency [3] | Potency [4] | Potency [5] | outcome [6] | outcome [7] | Potency [8] | outcome [9]

CC(CO)(CO)CO
inactive: Potency [1] | Potency [2] | Potency [3] | Potency [4] | Potency [5] | outcome [6] | outcome [7] | outcome [9]

CCN1CCCC1CN (stereo not drawn)
inactive: Potency [1] | Potency [2] | Potency [3] | Potency [4] | Potency [5] | outcome [6] | outcome [7] | outcome [9]

CCc1occc(=O)c1O
inactive: Potency [1] | Potency [2] | Potency [3] | Potency [4] | Potency [5] | outcome [6] | outcome [7] | outcome [9]

CC(=O)CCc1ccc(OC(C)=O)cc1
inactive: Potency [1] | Potency [2] | Potency [3] | Potency [4] | Potency [5] | outcome [6] | outcome [7] | outcome [9]

COC(=O)c1ccccc1C(=O)O
inactive: Potency [1] | Potency [2] | Potency [3] | Potency [4] | Potency [5] | outcome [6] | outcome [7] | outcome [9]

C/C(=C1\CCOC(=O)S1)N(C=O)Cc1cnc(C)nc1N
inactive: Potency [1] | Potency [2] | Potency [3] | Potency [4] | Potency [5] | outcome [6] | outcome [7] | outcome [9]

CC(C)COC(=O)c1ccccc1
inactive: Potency [1] | Potency [2] | Potency [3] | Potency [4] | Potency [5] | outcome [6] | outcome [7] | Potency [8] | outcome [9]

O=C(O)CSCC(=O)NC1CCSC1=O (stereo not drawn)
inactive: Potency [1] | Potency [2] | Potency [3] | Potency [4] | Potency [5] | outcome [6] | outcome [7] | Potency [8] | PLD induction [10] 5.58% [at 7.66 µM]

COc1cc(/C=C/C(N)=O)cc(OC)c1OC
inactive: Potency [1] | Potency [2] | Potency [3] | Potency [4] | Potency [5] | outcome [6] | outcome [7] | Potency [8] | outcome [9]

CCCCOC(=O)[C@H](C)O
inactive: Potency [1] | Potency [2] | Potency [3] | Potency [4] | Potency [5] | outcome [6] | outcome [7] | outcome [9]

CCCCCCCCCCCCCCCCCC#N
inactive: Potency [1] | Potency [2] | Potency [3] | Potency [4] | Potency [5] | outcome [6] | outcome [7] | outcome [9]

CCCCCCCCCCOC(C)=O
inactive: Potency [1] | Potency [2] | Potency [3] | Potency [4] | Potency [5] | outcome [6] | outcome [7] | outcome [9]
